Shown are actives, neighbours in structure and some others; about 12% of the full set was active somewhere.
G9a inh – blocks human histone lysine methyltransferase G9a. Q96KQ7. G9a H3K9 monomethylation, AlphaScreen, 2 h. Potency, µM (doses to about 102 µM), actives largely listed as inhibitors. 8.8% of 350,000 active. AID 504332; also: nearly all actives have a fitted effect of over 75% in size
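AlphaScreen detection with an anti-monomethyl H3K9 antibody quantified product after a 2 h room-temperature reaction containing 500 nM biotinylated H3K9 peptide, 20 µM SAM and 20 nM enzyme, which had been preincubated 15 min with compound.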
PI5P4Ka inh – blocks human PI5P4K alpha kinase activity; PI5P4Kalpha enzyme, ADP-Glo luminescence, 60 min; active compounds read low; P48426; 1.2% of 330,000 active; max response, %; active = max response of -50% or lower; inconclusive = between -30% and -50%; inactive = -30% or higher; also: value at the top dose of about 77 µM
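Quantitative HTS of the MLSMR library against PI5P4Kalpha with substrate. ATP added last at 5 microM final; room temperature, 60 minutes. Remaining ATP depleted, ADP converted and read as luminescence.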
HP1b binding inh – inhibitors of HP1-beta chromodomain binding to methylated histone tails | P83916 | 0.56% of 390,000 active | AlphaScreen HP1-beta / biotin-H3K9me3 peptide binding | Potency, µM (titrated, usually from 114 µM), usual class: inhibitors; also: nearly all actives have a fitted effect of over 70% in size
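AlphaScreen: HP1-beta (50 nM) preformed 30 min with biotin-H3(1-18)K9me3 peptide (50 nM) in PBS pH 7.4, 0.01% Tween-20. Compound added for 30 min at RT, then streptavidin donor/nickel chelate acceptor beads (10 ug/mL) for 30 min.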
PLK1 PBD block – inhibitors of human PLK1 polo-box domain binding; Potency, µM, most hits filed as inhibitors; P53350; Plk1 PBD binding of FITC phosphopeptide, fluorescence polarization; 2.8% of 360,000 active; AID 720504; also: series mostly up to about 57 µM; nearly all actives have a fitted effect of over 65% in size
Target sequence (P53350 whole entry, looked up, the tested form may be a part): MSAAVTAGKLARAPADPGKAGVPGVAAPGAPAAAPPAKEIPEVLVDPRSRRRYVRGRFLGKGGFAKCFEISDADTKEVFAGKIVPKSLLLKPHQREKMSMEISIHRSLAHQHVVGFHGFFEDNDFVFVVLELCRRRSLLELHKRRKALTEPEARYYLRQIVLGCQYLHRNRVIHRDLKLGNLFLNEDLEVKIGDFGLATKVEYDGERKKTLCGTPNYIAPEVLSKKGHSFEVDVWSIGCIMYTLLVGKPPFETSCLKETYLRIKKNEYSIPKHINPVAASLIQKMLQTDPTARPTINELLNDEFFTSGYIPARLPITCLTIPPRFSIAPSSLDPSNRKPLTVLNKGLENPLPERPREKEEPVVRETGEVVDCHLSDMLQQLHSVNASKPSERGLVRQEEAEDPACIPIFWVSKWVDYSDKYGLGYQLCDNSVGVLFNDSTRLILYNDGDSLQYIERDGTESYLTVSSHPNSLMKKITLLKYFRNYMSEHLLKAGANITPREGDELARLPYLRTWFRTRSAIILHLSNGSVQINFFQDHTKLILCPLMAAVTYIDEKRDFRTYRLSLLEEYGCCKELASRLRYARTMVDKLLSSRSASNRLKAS
BAZ2B block – blocks human BAZ2B. Q9UIF8. AlphaScreen BAZ2B-H3K14Ac peptide displacement. Potency, µM (highest dose often 114 µM), hits mostly inhibitors. 4.4% of 360,000 active; also: nearly all actives have a fitted effect of over 60% in size
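BAZ2B (50 nM) with biotin-H3(5-23)K14Ac peptide (50 nM) in PBS pH 7.4, 0.01% Tween-20, preformed 30 min, then compound 30 min at room temperature; top concentration 110uM. AlphaScreen streptavidin donor/nickel chelate acceptor beads (10 ug/mL final), 20 min dark, signal read.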
JMJD2A Tudor – blocks the human JMJD2A Tudor domain. AID 504339. AlphaScreen JMJD2A-Tudor / H3K4me3 peptide binding. 4.4% of 390,000 active. Potency, µM (highest dose often 114 µM), actives largely listed as inhibitors; also: nearly all actives have a fitted effect of over 50% in size
Of the large screens only hits and unclear results are named; the others gave an inactive call. Unless noted, calls follow the shape of the dose curve; as a rule, active = well fitted curve in the direction sought with a large enough effect; inconclusive = small, poorly fitted or top-dose-only effect, or another doubt; inactive = no such curve, though single readings can be large; an effect the other way counts as inactive or inconclusive.

CCC1(CC)C(=O)NC(=O)N(C)C1=O	none (no result: PI5P4Ka inh, HP1b binding inh, PLK1 PBD block, BAZ2B block, JMJD2A Tudor)
Cc1ccc(CN2CCN(CC(=O)N3CCC4(CC3)OCCO4)C2=O)cc1	G9a inh inconclusive, PLK1 PBD block 29.9µM
CC(C)(O)[C@H]1O[C@H]2CC[C@@]3(C)[C@@](O)(CC[C@H]4Cc5c([nH]c6ccccc56)[C@@]43C)C2=CC1=O	G9a inh 31.6µM, BAZ2B block inconclusive, JMJD2A Tudor inconclusive
C=CCc1cccc(C=Nc2c[nH]c(=O)[nH]c2=O)c1O	PLK1 PBD block 26.7µM, BAZ2B block inconclusive, JMJD2A Tudor 39.8µM
COc1ccc2c(c1)c(CCN)c(C)n2Cc1ccccc1	G9a inh 39.8µM, HP1b binding inh inconclusive, BAZ2B block inconclusive, JMJD2A Tudor inconclusive
CN1C2CC(OC(=O)C(CO)c3ccccc3)CC1C(O)C2 (stereo unspecified)	none (no result: PI5P4Ka inh, HP1b binding inh, PLK1 PBD block, BAZ2B block, JMJD2A Tudor)
COc1ccc(CNCCc2ccc(Cl)cc2Cl)cc1	none
CC1=NN(c2ccccc2)C(=O)/C1=C/c1c(O)[nH]c(=O)[nH]c1=O	G9a inh 39.8µM, BAZ2B block inconclusive
O=C1NC(=S)SC1=Cc1ccc(N(CCCl)CCCl)cc1	PI5P4Ka inh -72.1, HP1b binding inh inconclusive, JMJD2A Tudor 31.6µM (no result: G9a inh, BAZ2B block)
Cn1cnc([N+](=O)[O-])c1Sc1ccc([N+](=O)[O-])cc1	PLK1 PBD block 10.6µM (no result: G9a inh)
COc1cc([C@@H]2c3cc4c(cc3[C@H](O)C3COC(=O)[C@@H]32)OCO4)cc(OC)c1OC (stereo partly specified)	none (no result: PI5P4Ka inh, HP1b binding inh, PLK1 PBD block, BAZ2B block, JMJD2A Tudor)
CC(N)[C@H](O)c1ccc(O)c(O)c1 (stereo partly specified)	G9a inh 14.1µM, JMJD2A Tudor 14.1µM (no result: PI5P4Ka inh, HP1b binding inh, PLK1 PBD block, BAZ2B block)
Cc1ccc(NC(=O)CN2C(=O)CN=C(c3ccccc3)c3ccccc32)cc1Cl	none (no result: PI5P4Ka inh, PLK1 PBD block)
Nc1ccc(Sc2ccc(N)cc2)cc1	JMJD2A Tudor inconclusive (no result: G9a inh, BAZ2B block)
CCOC(=O)c1c(C)n(Cc2ccco2)c2ccc(O)cc12	G9a inh 8.91µM, PI5P4Ka inh inconclusive, BAZ2B block inconclusive
COc1ccc(F)cc1CN1CCN(C(=O)CCC(=O)Nc2nnc(CC(C)C)s2)CC1	none
COc1ccc(/C=C2/C(=O)N(c3ccccc3)N=C2C)cc1	HP1b binding inh 50.1µM, PLK1 PBD block 3.77µM, JMJD2A Tudor 20µM (no result: G9a inh, BAZ2B block)
C[C@H](N)[C@H](O)c1ccc(O)c(O)c1	G9a inh 1.58µM (no result: PI5P4Ka inh, HP1b binding inh, PLK1 PBD block, BAZ2B block, JMJD2A Tudor)
COc1cccc2c1C13CC[N+]4(CC5CC5)CO[C@]1(CCC(=O)C3)C4C2	none (no result: PI5P4Ka inh, HP1b binding inh, PLK1 PBD block, BAZ2B block, JMJD2A Tudor)
COP(=S)(OC)Oc1ccc(Sc2ccc(OP(=S)(OC)OC)cc2)cc1	G9a inh inconclusive, PI5P4Ka inh -64.3, PLK1 PBD block inconclusive (no result: BAZ2B block)
CN1C(=O)C(C2(C#N)CCCCC2)C(=O)N(C)C1=O	G9a inh 50.1µM (no result: PI5P4Ka inh)
C[C@@H](N)[C@@H](O)c1ccc(O)c(O)c1	G9a inh 2µM (no result: PI5P4Ka inh, HP1b binding inh, PLK1 PBD block, BAZ2B block, JMJD2A Tudor)
COc1ccc(OC)c(CCNCc2c(C(=O)O)c(C)n(Cc3ccc(F)cc3Cl)c2C)c1	BAZ2B block 50.1µM, JMJD2A Tudor inconclusive (no result: PI5P4Ka inh, PLK1 PBD block)
Cc1noc(C(=O)Nc2sc3c(c2C#N)CCC3)c1Cl	G9a inh 44.7µM, PLK1 PBD block 23.8µM
COc1ccc(OC)c(C(O)C(C)N)c1 (stereo unspecified)	none
CCN1C[C@]2(C)CC[C@H](O)[C@@]34[C@@H]5C[C@@H]6[C@@H](OC)C[C@@](O)(C5[C@H]6O)[C@@H](C[C@@H]23)[C@@H]14	none (no result: PI5P4Ka inh, HP1b binding inh, PLK1 PBD block, BAZ2B block, JMJD2A Tudor)
O=C(Oc1ccc(C(=S)N2CCOCC2)cc1)c1ccc([N+](=O)[O-])cc1[N+](=O)[O-]	G9a inh 44.7µM, JMJD2A Tudor inconclusive
C=CCc1ccc2c(c1)OCO2	none (no result: PI5P4Ka inh, HP1b binding inh, PLK1 PBD block, BAZ2B block, JMJD2A Tudor)
Cc1cccc(-n2c(/C=C/c3cn(C)c4ccccc34)nc3ccccc3c2=O)c1	none (no result: PI5P4Ka inh, PLK1 PBD block)
c1cc2c(cc1CCNC1C3CC4CC(C3)CC1C4)OCO2 (stereo unspecified)	G9a inh 25.1µM, BAZ2B block inconclusive, JMJD2A Tudor 3.98µM (no result: PI5P4Ka inh)
Cc1ccc(CN2CCSc3ccc(C(=O)N4CCC5(CC4)OCCO5)cc32)cc1	G9a inh 50.1µM, JMJD2A Tudor inconclusive
CC1CCCCN1CC(=O)c1ccc2cc[nH]c2c1 (stereo unspecified)	G9a inh 31.6µM
CC1CCC(NCCc2ccc3c(c2)OCO3)CC1 (stereo unspecified)	G9a inh inconclusive, HP1b binding inh inconclusive, BAZ2B block inconclusive, JMJD2A Tudor 3.16µM (no result: PI5P4Ka inh)
